Screening data from PubChem BioAssay.
Hits are enriched below; roughly 1.8% of the tested compounds scored in any of these assays.
PP1 inh – PP1-alpha (human) inhibition in PP5 counter-screen; purified PP1alpha, OMFP fluorescence; inhibition, % at 6.7 µM; hit rate 0.9% among 320,000;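 active = inhibition above the mean inhibition of all tested compounds plus 3 SD, computed separately for each screening campaign, cut at about 15% in these data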
PP5 inh – inhibitors of human protein phosphatase 5 (PP5); hit rate 0.18% among 320,000; purified PP5c, OMFP substrate fluorescence; AID 1987; inhibition, % at 6.7 µM; P53041;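 active = inhibition above the campaign's mean inhibition across all tested compounds plus 3 SD, cut at about 9.5% in these data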
PME-1 inh – PME-1 (human) inhibition; hit rate 0.53% among 320,000; Q9Y570; recombinant PME-1, FP-Rh probe fluorescence polarization; inhibition, % at 5.9 µM;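 active = inhibition above the campaign mean of all compounds plus 3 SD, cut at about 26% in these data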;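 note: competitive labeling of PME-1 active site by serine hydrolase directed probe; inhibitors block probe labeling so polarization falls and inhibition rises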
Target sequence (Q9Y570 whole entry, looked up): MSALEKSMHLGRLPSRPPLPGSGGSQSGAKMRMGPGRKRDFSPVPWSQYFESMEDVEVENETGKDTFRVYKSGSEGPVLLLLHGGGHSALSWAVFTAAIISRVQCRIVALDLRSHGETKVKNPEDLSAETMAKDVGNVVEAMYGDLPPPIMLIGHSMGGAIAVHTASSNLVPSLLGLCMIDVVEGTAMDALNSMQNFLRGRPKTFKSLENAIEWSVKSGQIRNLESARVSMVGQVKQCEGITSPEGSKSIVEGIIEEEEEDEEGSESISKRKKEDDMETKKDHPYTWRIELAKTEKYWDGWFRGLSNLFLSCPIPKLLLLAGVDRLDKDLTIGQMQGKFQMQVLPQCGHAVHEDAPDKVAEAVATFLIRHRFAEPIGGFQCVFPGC
Fam108B inh – blocks mouse Fam108B hydrolase in RBBP9 counter-screen | recombinant Fam108B, FP-Rh probe fluorescence polarization | inhibition, % at 9.51 µM | hit rate 0.33% among 300,000;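 active = inhibition above the screen mean inhibition plus 3 SD, computed separately per campaign, cut at about 18% in these data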;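 note: inhibitors lower polarization as less probe binds the enzyme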
LYPLA2 inh – blocks human lysophospholipase 2, a PME1 counter-screen; O95372; inhibition, % at 5.9 µM; AID 2177; recombinant LYPLA2, FP-Rh probe fluorescence polarization; hit rate 0.38% among 320,000;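 active = inhibition above the screen-wide mean plus 3 SD, limit set per campaign, cut at about 26% in these data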
Target sequence (O95372 whole entry, looked up): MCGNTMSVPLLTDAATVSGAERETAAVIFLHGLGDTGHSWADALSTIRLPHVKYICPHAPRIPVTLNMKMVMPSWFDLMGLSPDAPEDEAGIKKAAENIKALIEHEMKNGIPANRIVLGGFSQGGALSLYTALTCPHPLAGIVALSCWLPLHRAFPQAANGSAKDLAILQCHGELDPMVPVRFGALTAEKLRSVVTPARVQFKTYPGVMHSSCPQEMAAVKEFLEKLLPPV
LYPLA1 inh – LYPLA1 (human) inhibition in PME1 counter-screen; inhibition, % at 5.9 µM; AID 2174; hit rate 0.16% among 320,000; O75608; recombinant LYPLA1, FP-Rh probe fluorescence polarization;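 active = inhibition above the mean of all tested compounds plus 3 SD, set per campaign, cut at about 14% in these data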;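 note: inhibitors block serine hydrolase probe labeling of LYPLA1 so polarization falls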
Large screens that a line does not name were inactive.

CCCNC(=O)c1ccc(N2CCC3(CC2)CC(c2cccc(Br)c2)=NO3)c(NC(=O)c2cccc(C)c2)c1	PP1 inh 16
O=C(CCN1C(=O)c2cccc3cccc(c23)C1=O)N1CCOCC1	none
COc1ccc(C2C(C#N)=C3NC(=O)c4c(sc5c4CCCCC5)N3C3=C2C(=O)CC(C)(C)C3)cc1 (stereo unspecified)	PP1 inh 16
CN(C(=O)CSc1nnc(-c2ccco2)n1Cc1ccccc1)C1CCS(=O)(=O)C1 (stereo unspecified)	none (no result: Fam108B inh)
COc1ccccc1C1C(C(=O)c2cc3ccccc3o2)=C(O)C(=O)N1c1cc(C)on1 (stereo unspecified)	PP1 inh 20
CC1Oc2ccccc2C=C1/C=N/Nc1ccc(C(=O)O)cc1 (stereo unspecified)	PME-1 inh 34
O=C(CSc1nnc(SCc2cccc3ccccc23)s1)N/N=C/c1c[nH]c2ccccc12	PME-1 inh 26, Fam108B inh 34
COC(=O)c1cc2occc2n1Cc1nc(-c2ccc(Cl)cc2)oc1C	none
COc1ccc(Cc2nnc(SCC(=O)Nc3ccc(N4CCOCC4)cc3)o2)cc1	none
O=C(CSc1nnc(SCc2cccc3ccccc23)s1)N/N=C/C=C/c1ccccc1[N+](=O)[O-]	PP1 inh 16
COc1ccc(OC)c(C2C(C(=O)c3ccc(C)o3)=C(O)C(=O)N2c2cc(C)on2)c1 (stereo unspecified)	none
CN(C)S(=O)(=O)c1cccc(-c2nn(-c3ccccc3)cc2/C=C2\SC(=S)NC2=O)c1	PP1 inh 16.6
CCCOc1ccc(OCCSc2ncccn2)cc1	PP1 inh 16
COc1ccccc1N(CC(=O)NC1CCCCC1)C(=O)CCC(=O)Nc1nccs1	none
Cc1ccsc1/C=N/n1c(-c2cc(-c3ccccc3)n[nH]2)n[nH]c1=S	PME-1 inh 35
Cc1ccc(-n2c(SCC(=O)Nc3ccc4c5c(cccc35)CC4)nc(O)cc2=O)cc1	PP1 inh 15.7
Cc1ccc(C(=O)NN2CCOCC2)cc1	none
CCC(=O)N1CCN(c2ccccc2NC(=S)NC(=O)c2cccc([N+](=O)[O-])c2)CC1	none
O=C(/C=C/c1cc[n+](CC(=O)c2ccc3cccc4c3c2CC4)cc1)c1ccc2cccc3c2c1CC3	PP1 inh 46, PP5 inh 12, LYPLA2 inh 83, LYPLA1 inh 78
O=c1c(-c2nnc(SCc3ccc(Cl)cc3Cl)o2)cccn1Cc1ccccc1	PP1 inh 16
COc1cccc(C(C(=O)NC(C)(C)C)N(C(=O)CCC(=O)Nc2cc(C)on2)c2ccc3c(c2)OCCO3)c1OC (stereo unspecified)	none
COc1cc(OC)c2c(-c3ccccc3)cc(=O)oc2c1C(CCN1CCN(c2ccccc2)CC1)c1ccc(N(C)C)cc1 (stereo unspecified)	PP1 inh 16
N#Cc1c(N)nc2c3c(sc(=N)c2c1N)NC(=O)CC3c1ccccc1 (stereo unspecified)	PME-1 inh 29
Cc1ccccc1Nc1nc(N)nc(CSc2nnnn2-c2ccccc2)n1	none
Nc1cccc2nsnc12	none
O=C(Nc1ccc2nc(-c3ccco3)c(-c3ccco3)nc2c1)N1CCCCCC1	PP1 inh 37, Fam108B inh 40
Cc1ccc(C(C)NC(=O)C2CCCC2)c(C)c1 (stereo unspecified)	none
Cc1cc(N2C(=O)C(O)=C(C(=O)c3cc4ccccc4o3)C2c2ccc(Cl)cc2)no1 (stereo unspecified)	PP1 inh 29
COc1cc(/C=C2/SC(=S)N(CC(=O)O)C2=O)ccc1OCC(=O)Nc1ccc(C)c(C)c1	none
O=C1C(Cc2ccccc2)Nc2ncnc(N3CCN(c4ccccc4)CC3)c2N1Cc1ccccc1 (stereo unspecified)	none
CC(=O)Nc1ccc(S(=O)(=O)NCCc2cn3nc(C)c(C)nc3n2)cc1	none
Cc1cc(NC(=O)CSc2nc(C)c(C)c(=O)[nH]2)no1	none
c1ccc2c(c1)ncn2CCCCOc1ccc2c(c1)CCC2	PP1 inh 16
C[C@@H]1CC=C[C@H]2[C@H]1C(=O)N(Cc1ccccc1)[C@H]2c1ccc(F)c(-c2ccc(N(C)C)cc2)c1	PP1 inh 16
CCN(CC)S(=O)(=O)c1ccc2c(c1)nc(CCC(=O)Nc1ccc3c(c1)OCO3)n2CC	PP1 inh 15
Cc1cccc(N2CCN(C(=O)c3ccccc3SCC(=O)N3CCCC3)CC2)c1C	none (no result: Fam108B inh)
CN(C)c1ccc(CNC(=O)CN(C)S(=O)(=O)c2cccc3cccnc23)cc1	PME-1 inh 33
COc1ccc(C)cc1NC(=O)C1CCCN(S(=O)(=O)c2cccnc2)C1 (stereo unspecified)	none
Nc1n[nH]c(C2CC2)c1N=Nc1ccc(Cl)c(Cl)c1	PME-1 inh 31
O=Cc1cccc2ccc3cccc(C(=O)O)c3c12	none
CCCn1nc(C(=O)Nc2ccc3c(c2)OCCO3)c2ccccc2c1=O	none (no result: Fam108B inh)
O=c1cc(O)c2c(=O)n(-c3ccccc3)c3c(c2o1)CCCCCC3	PP1 inh 17
COc1ccc(-c2nc3c(c(=O)[nH]c(=O)n3Cc3ccccc3)n2Cc2ccccc2)cc1	PP1 inh 16
CCc1ccc(N2CC(C(=O)OCC(=O)NNC(=O)c3ccccc3)CC2=O)cc1 (stereo unspecified)	none
O=C(C1=C(O)C(=O)N(CCCN2CCOCC2)C1c1ccc(Cl)cc1)c1cc2ccccc2o1 (stereo unspecified)	PP1 inh 16.5
Nc1ccc(N=Nc2ccccc2)c(N)n1	none
CCOc1cc(C2NN=C(c3ccc(C)cc3)S2)ccc1O (stereo unspecified)	Fam108B inh 25
O=C1C(Cl)=C(Nc2ccccc2O)C(=O)N1CCc1ccccc1	none
CCc1ccc(Nc2nc(N)nc(CSc3nnnn3-c3ccccc3)n2)cc1	PP1 inh 16
Nc1ccc(N2CCN(CCCCN3C(=O)C4CCCN4C3=O)CC2)cc1 (stereo unspecified)	LYPLA2 inh 28.9
N#CCC(=O)Nc1ccc(C(=O)OCC(=O)Nc2ccc3ccccc3c2)cc1	PP1 inh 15 (no result: Fam108B inh)
COC(=O)c1cccc(S(=O)(=O)N2CCC(NC(=O)Nc3cccc(F)c3)CC2)c1	none
Cc1cc(N2C(=O)C(O)=C(C(=O)c3ccco3)C2c2cccnc2)no1 (stereo unspecified)	none
Cn1cccc1/C=N/NC(=O)CSc1nc2ccccc2[nH]1	none
COc1ccc(/C=N/NC(=O)c2cc3cc(OC)c(OC)cc3[nH]2)cc1	PME-1 inh 26.5
CCN=C1S/C(=C\c2cn(CC(=O)NCc3ccco3)c3ccccc23)C(=O)N1CC	PP1 inh 15
O=C(NNc1c2ccccc2nc2ccccc12)c1cccc(O)c1	PME-1 inh 40
CC(=O)c1cccc(OCc2cc(C(=O)N3CCC(N4CCCCC4)CC3)no2)c1	none
COc1cc(S(=O)(=O)N2CCC(O)(c3cccc(C(F)(F)F)c3)CC2)ccc1-n1cnnn1	none
